Records with an inconclusive call do not appear. Activity calls are given as the source filed them. Unless noted, calls come from the whole dose curve.
Assays:
[1] = qHTS assay to identify small molecule agonists of the sonic hedgehog signaling (Shh) pathway (AID 1259368);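 note: NIH/3T3-derived 3T3Gli1-Luc cells carrying a stable Gli1-driven firefly luciferase reporter; series mostly up to about 92 µM; nearly all actives have a fitted effect of over 15% in size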
Procedure, shortened: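 Luminescence was read after 30 min at room temperature with luciferase reagent. Before that, 3T3Gli1-Luc cells (NIH/3T3 clone, stable Gli1-Luc reporter; 2,000/well) were exposed to compounds for 24 hr at 37C, 5% CO2, compounds being added 4 hr post-plating.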

[2] = qHTS assay to identify small molecule antagonists of the sonic hedgehog signaling (Shh) pathway (AID 1259369); note: nearly all actives have a fitted effect of over 45% in size
Procedure, shortened: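 Antagonist mode: compound added to 3T3 Gli1-Luc cells followed by conditioned-medium stimulation, 24 h at 37 C, 5% CO2. Inhibition taken as loss of Gli1-driven luciferase luminescence.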

[3] = target: Estrogen receptor beta (Homo sapiens) (UniProt Q92731); experiment: qHTS assay to identify small molecule antagonists of the estrogen receptor beta (ER-beta) signaling pathway (AID 1259378; active = well fitted inhibition curve with a large enough effect in the signal ratio in the repeat runs, not every such curve was filed as active; the % refers to the signal ratio)
Chain of Estrogen receptor beta (Homo sapiens) (Q92731 whole entry, looked up): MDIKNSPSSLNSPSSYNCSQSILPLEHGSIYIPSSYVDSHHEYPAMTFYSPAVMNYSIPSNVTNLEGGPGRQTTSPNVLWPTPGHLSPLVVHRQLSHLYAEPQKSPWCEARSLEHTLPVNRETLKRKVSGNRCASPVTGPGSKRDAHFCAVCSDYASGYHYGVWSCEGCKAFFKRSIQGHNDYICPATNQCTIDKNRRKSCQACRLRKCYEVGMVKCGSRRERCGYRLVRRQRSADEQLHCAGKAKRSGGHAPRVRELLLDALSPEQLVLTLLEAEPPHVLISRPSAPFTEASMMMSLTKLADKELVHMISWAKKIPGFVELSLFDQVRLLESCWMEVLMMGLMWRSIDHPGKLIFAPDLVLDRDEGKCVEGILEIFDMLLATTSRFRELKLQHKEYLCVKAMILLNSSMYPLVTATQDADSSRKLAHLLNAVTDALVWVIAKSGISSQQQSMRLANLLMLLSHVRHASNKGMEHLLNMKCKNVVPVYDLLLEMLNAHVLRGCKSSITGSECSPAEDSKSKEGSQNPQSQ
Procedure, shortened: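 Antagonist mode: compounds added to beta-lactamase reporter HEK293T ER-beta-UAS cells stimulated with E2 (1nM final), 16 hr at 37C. LiveBLAzer B/G FRET substrate, 2 hours room temperature, fluorescence read-out.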

[4] = qHTS assay to identify small molecule agonists of the androgen receptor (AR) signaling pathway in the presence of an antagonist - cell viability counter screen (AID 1259379; active = well fitted curve in the direction sought with a large enough effect in the repeat runs; an effect the other way counts as inactive or inconclusive;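 note: MDA-kb2 human breast cancer cells carrying an MMTV luciferase reporter; series mostly up to about 92 µM; nearly all actives have a fitted effect of over 25% in size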)
Procedure, shortened: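 Cytotoxicity counter-screen run in the same wells as the nilutamide-challenged (3.0 µM final) AR agonist assay in MDA-kb2 cells. Compounds tested at 15 concentrations for 16 h, 37 °C without CO2; CellTiter-Fluor fluorescence read.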

[5] = qHTS assay to identify small molecule agonists of the estrogen receptor beta (ER-beta) signaling pathway - cell viability counter screen (AID 1259380; active = well fitted curve in the direction sought with a large enough effect in the repeat runs; an effect the other way counts as inactive or inconclusive; note: nearly all actives have a fitted effect of over 30% in size; note: potency is the fitted concentration of half-maximal effect)
Procedure, shortened: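 Cell viability counter screen: CellTiter-Glo luminescence (30 min, room temperature) measured in the same wells as the beta-lactamase readout, after 16 hr compound exposure at 37C of ER-beta-bla HEK293T cells in 2% charcoal-stripped FBS medium.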

[6] = qHTS assay to identify small molecule antagonists of the estrogen receptor beta (ER-beta) signaling pathway - cell viability counter screen (AID 1259382; active = well fitted curve in the direction sought with a large enough effect in the repeat runs; an effect the other way counts as inactive or inconclusive; note: nearly all actives have a fitted effect of over 55% in size; note: potency is the fitted concentration of half-maximal effect;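 for activity change, negative = cytotoxicity: HEK293T cells carrying ER-beta-UAS-bla reporter stimulated with estradiol; series mostly up to about 92 µM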)
Procedure, shortened: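 Cytotoxicity was measured in the same wells by CellTiter-Glo luminescence after 30 min at room temperature. Cells were ER-beta-bla HEK293T in charcoal-stripped serum, given compound together with 1 nM E2 and incubated 16 h at 37C.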

[7] = qHTS assay to identify small molecule agonists or antagonists of the thyroid stimulating hormone receptor (TSHR) signaling pathway - wild type cell line counter screen (AID 1259384)
Procedure, shortened: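 Counter screen in untransfected Hek293: compounds (15-point titration, triplicate) plus phosphodiesterase inhibitor Ro20-1724 added after 18 h plating; 30 min RT. Intracellular cAMP via competitive d2/cryptate immunoassay, 1 h incubation.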

[8] = qHTS assay to identify small molecule agonists of the estrogen receptor alpha (ER-alpha) signaling pathway in the presence of an antagonist - cell viability counter screen (AID 1259386; active = well fitted curve in the direction sought with a large enough effect in the repeat runs; an effect the other way counts as inactive or inconclusive; note: series mostly up to about 92 µM; nearly all actives have a fitted effect of over 30% in size)
Procedure, shortened: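 Compounds tested at 15 concentrations for 22 h at 37C alongside 10.0nM (final) ICI-182,780 antagonist, in VM7Luc4E2 cells grown in phenol red-free, charcoal-stripped medium. Viability read by CellTiter-Fluor fluorescence after 1 h reagent incubation.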

[9] = target: Progesterone receptor (Homo sapiens) (UniProt P06401); experiment: qHTS assay to identify small molecule agonists of the progesterone receptor (PR) signaling pathway (AID 1346784); note: nearly all actives have a fitted effect of over 30% in size
Chain of Progesterone receptor (Homo sapiens) (P06401 whole entry, looked up): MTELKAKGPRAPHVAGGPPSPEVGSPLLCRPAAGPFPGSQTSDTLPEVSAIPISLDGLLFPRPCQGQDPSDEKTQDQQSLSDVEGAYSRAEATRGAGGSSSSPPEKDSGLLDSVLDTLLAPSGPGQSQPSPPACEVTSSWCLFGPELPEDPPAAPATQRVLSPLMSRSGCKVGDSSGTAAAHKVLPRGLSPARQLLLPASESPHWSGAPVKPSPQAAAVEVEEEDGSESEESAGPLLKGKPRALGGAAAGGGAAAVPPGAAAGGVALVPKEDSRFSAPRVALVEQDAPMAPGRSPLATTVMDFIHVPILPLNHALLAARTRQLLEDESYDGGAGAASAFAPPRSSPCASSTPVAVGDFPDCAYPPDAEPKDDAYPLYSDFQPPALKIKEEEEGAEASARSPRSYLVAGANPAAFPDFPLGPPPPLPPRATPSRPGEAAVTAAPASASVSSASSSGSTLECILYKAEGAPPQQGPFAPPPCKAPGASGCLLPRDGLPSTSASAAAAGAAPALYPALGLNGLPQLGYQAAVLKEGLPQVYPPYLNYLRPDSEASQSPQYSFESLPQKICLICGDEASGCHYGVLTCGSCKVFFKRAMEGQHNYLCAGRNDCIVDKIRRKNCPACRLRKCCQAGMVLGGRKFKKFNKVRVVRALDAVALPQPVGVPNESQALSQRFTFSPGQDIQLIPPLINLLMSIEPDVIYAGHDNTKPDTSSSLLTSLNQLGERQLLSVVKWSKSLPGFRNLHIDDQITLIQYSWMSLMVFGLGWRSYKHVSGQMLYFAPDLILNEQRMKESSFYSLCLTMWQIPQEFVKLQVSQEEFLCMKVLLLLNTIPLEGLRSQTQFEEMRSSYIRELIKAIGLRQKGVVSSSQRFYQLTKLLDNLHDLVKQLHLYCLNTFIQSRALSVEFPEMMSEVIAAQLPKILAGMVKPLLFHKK
Procedure, shortened: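 Beta-lactamase reporter read-out: after 16 hr compound treatment at 37C and a further 2 hr at room temperature with LiveBLAzer B/G FRET substrate, fluorescence was measured in PR-UAS-bla HEK 293T cells grown in 2% charcoal-stripped serum.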

[10] = target: Progesterone receptor (Homo sapiens) (UniProt P06401); experiment: qHTS assay to identify small molecule antagonists of the progesterone receptor (PR) signaling pathway (AID 1346795; active = well fitted inhibition curve with a large enough effect in the signal ratio in the repeat runs, not every such curve was filed as active; the % refers to the signal ratio)
Procedure, shortened: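 Read-out is fluorescence from the LiveBLAzer B/G FRET substrate, cleaved by a UAS-controlled beta-lactamase in PR-UAS-bla HEK293T cells after 16 hr exposure to compound plus 1 nM promegestone (final), followed by 2 hr at room temperature.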

[11] = qHTS assay to identify small molecule antagonists of the progesterone receptor (PR) signaling pathway - cell viability counter screen (AID 1346798; active = well fitted curve in the direction sought with a large enough effect in the repeat runs; an effect the other way counts as inactive or inconclusive;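 note: HEK293T PR-UAS-bla cells stimulated with the agonist R5020; series mostly up to about 92 µM; nearly all actives have a fitted effect of over 50% in size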)
Procedure, shortened: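 HEK293T PR-UAS-bla, 2% charcoal-stripped FBS; 4 hr pre-plate; cpd + R5020, 16 h 37C; LiveBLAzer read first; then CellTiter-Glo 30 min RT, luminescence.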

[12] = qHTS assay to identify small molecule agonists of the progesterone receptor (PR) signaling pathway - cell viability counter screen (AID 1346799); note: nearly all actives have a fitted effect of over 45% in size; note: potency is the fitted concentration of half-maximal effect
Procedure, shortened: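 Luminescence from CellTiter-Glo, added after the beta-lactamase FRET read in the same wells, gave cytotoxicity in PR-UAS-bla HEK293T cells treated with compounds for 16 hr at 37C.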

[13] = qHTS assay to identify small molecule antagonists of the TGF-beta/Smad signaling pathway - cell viability counter screen (AID 1346824; active = well fitted curve in the direction sought with a large enough effect in the repeat runs; an effect the other way counts as inactive or inconclusive; note: nearly all actives have a fitted effect of over 50% in size)
Procedure, shortened: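 Cytotoxicity counter-screen run in the same wells as the beta-lactamase Smad reporter read: CellTiter-Glo luminescence after 30 min at room temperature. HEK 293T SBE-bla cells had 5 hr compound exposure at 37 C with TGF-beta1 (0.25 ng/mL stock).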

[14] = qHTS assay to identify small molecule agonists of the TGF-beta/Smad signaling pathway - cell viability counter screen (AID 1346829; active = well fitted curve in the direction sought with a large enough effect in the repeat runs; an effect the other way counts as inactive or inconclusive; note: top concentration of the series differs between compounds; nearly all actives have a fitted effect of over 45% in size)
Procedure, shortened: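 SBE-bla HEK 293T cells plated overnight, compound exposure 5 hr at 37 C. Viability read in the same wells by CellTiter-Glo luminescence after 30 min at room temperature, following the beta-lactamase read.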

[15] = qHTS assay to identify small molecule agonists of the TGF-beta/Smad signaling pathway (AID 1346859; active = well fitted activation curve with a large enough effect in the signal ratio in the repeat runs, not every such curve was filed as active; the % refers to the signal ratio; note: series mostly up to about 77 µM)
Procedure, shortened: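 SBE-bla HEK 293T, 4,000 cells/well, plated o/n; cpd in DMSO, 5 hr, 37 C/5% CO2; B/G FRET substrate 2 hr RT; ex 405, em 460/530 nm.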

[16] = target: Thyrotropin-releasing hormone receptor (Homo sapiens) (UniProt P34981); experiment: qHTS assay to identify small molecule antagonists of the thyrotropin-releasing hormone receptor (TRHR) signaling pathway (AID 1346877; active = well fitted inhibition curve with a large enough effect in the repeat runs, not every such curve was filed as active; note: series mostly up to about 51 µM)
Chain of Thyrotropin-releasing hormone receptor (Homo sapiens) (P34981 whole entry, looked up): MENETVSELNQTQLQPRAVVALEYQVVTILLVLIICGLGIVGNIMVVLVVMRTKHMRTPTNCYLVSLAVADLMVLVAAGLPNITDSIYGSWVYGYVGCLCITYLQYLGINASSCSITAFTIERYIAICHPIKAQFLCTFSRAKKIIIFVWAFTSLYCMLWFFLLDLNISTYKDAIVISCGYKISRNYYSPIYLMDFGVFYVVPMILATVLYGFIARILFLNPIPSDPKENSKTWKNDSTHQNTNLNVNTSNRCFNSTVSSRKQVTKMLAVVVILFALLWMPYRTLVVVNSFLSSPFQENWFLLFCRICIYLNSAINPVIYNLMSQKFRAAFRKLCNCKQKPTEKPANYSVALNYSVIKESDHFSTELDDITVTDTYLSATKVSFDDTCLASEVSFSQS
Procedure, shortened: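 Antagonist mode: after a 5 min room-temperature compound exposure, cells were stimulated with 1 nM (final) TRH. Dye-loaded TRHR-HEK293 cells were used, and calcium-dependent fluorescence was followed for 3 min, with 15-point titrations run in triplicate.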

[17] = target: Androgen receptor (Homo sapiens) (UniProt P10275); experiment: qHTS assay to identify small molecule agonists of the androgen receptor (AR) signaling pathway in the presence of an antagonist (AID 1259381); note: nearly all actives have a fitted effect of over 15% in size
Chain of Androgen receptor (Homo sapiens) (P10275 whole entry, looked up): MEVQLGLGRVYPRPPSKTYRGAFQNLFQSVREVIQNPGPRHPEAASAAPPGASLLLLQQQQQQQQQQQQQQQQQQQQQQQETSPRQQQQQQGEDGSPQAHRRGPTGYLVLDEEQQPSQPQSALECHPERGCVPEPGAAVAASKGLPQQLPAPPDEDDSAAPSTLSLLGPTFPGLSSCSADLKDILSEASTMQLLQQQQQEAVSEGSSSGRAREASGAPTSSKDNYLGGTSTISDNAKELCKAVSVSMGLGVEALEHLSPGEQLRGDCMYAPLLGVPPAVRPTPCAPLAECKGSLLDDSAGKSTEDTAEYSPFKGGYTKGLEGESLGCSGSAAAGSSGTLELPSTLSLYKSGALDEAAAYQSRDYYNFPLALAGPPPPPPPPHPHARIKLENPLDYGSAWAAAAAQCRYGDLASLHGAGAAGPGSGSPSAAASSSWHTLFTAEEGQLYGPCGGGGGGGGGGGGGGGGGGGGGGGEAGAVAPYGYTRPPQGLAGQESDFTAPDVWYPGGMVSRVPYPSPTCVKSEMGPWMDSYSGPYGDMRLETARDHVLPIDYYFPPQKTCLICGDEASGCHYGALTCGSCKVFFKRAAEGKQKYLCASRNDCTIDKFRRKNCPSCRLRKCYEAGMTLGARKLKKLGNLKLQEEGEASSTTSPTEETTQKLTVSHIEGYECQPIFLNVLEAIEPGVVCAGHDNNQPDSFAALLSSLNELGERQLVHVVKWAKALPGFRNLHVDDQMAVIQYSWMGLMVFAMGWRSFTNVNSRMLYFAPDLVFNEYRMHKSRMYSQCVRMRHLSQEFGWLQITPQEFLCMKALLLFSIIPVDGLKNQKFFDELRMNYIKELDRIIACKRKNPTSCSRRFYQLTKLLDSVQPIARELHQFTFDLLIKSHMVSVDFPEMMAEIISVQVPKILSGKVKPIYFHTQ
Procedure, shortened: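 Agonist-mode confirmation run against 3.0 uM final nilutamide: compounds titrated at 15 concentrations onto MDA-kb2 MMTV-luciferase reporter cells. Luminescence measured with ONE-Glo following 16 hr incubation, 37C, 0% CO2.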

[18] = target: Estrogen receptor (Homo sapiens) (UniProt P03372); experiment: qHTS assay to identify small molecule agonists of the estrogen receptor alpha (ER-alpha) signaling pathway in the presence of an antagonist (AID 1259383); note: top concentration of the series differs between compounds; nearly all actives have a fitted effect of over 15% in size
Chain of Estrogen receptor (Homo sapiens) (P03372 whole entry, looked up): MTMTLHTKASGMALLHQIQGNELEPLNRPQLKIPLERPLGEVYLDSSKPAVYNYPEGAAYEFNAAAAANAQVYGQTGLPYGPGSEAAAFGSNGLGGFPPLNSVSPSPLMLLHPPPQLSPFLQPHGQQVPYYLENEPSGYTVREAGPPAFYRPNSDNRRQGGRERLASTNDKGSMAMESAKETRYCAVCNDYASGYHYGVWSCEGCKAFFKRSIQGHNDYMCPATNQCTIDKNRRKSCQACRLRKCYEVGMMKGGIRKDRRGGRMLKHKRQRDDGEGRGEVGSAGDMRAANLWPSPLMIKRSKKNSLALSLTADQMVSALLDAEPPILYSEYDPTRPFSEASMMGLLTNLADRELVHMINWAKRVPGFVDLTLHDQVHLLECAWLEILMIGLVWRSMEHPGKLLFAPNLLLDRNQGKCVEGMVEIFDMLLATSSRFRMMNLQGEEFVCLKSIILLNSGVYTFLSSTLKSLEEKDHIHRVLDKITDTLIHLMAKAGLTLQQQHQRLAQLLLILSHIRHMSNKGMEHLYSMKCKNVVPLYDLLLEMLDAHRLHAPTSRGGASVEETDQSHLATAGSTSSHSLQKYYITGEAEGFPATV
Procedure, shortened: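 Agonist-mode confirmation run in the presence of 10.0nM (final) ICI-182,780 antagonist. The reporter was ERE-driven luciferase in VM7Luc4E2 cells, grown in charcoal-stripped serum. Cells were exposed to 15-concentration compound series for 22hr, then ONE-Glo luminescence was read.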

[19] = target: Thyrotropin receptor (Homo sapiens) (UniProt P16473); experiment: qHTS assay to identify small molecule antagonists of the thyroid stimulating hormone receptor (TSHR) signaling pathway (AID 1259385); note: nearly all actives have a fitted effect of over 20% in size
Chain of Thyrotropin receptor (Homo sapiens) (P16473 whole entry, looked up): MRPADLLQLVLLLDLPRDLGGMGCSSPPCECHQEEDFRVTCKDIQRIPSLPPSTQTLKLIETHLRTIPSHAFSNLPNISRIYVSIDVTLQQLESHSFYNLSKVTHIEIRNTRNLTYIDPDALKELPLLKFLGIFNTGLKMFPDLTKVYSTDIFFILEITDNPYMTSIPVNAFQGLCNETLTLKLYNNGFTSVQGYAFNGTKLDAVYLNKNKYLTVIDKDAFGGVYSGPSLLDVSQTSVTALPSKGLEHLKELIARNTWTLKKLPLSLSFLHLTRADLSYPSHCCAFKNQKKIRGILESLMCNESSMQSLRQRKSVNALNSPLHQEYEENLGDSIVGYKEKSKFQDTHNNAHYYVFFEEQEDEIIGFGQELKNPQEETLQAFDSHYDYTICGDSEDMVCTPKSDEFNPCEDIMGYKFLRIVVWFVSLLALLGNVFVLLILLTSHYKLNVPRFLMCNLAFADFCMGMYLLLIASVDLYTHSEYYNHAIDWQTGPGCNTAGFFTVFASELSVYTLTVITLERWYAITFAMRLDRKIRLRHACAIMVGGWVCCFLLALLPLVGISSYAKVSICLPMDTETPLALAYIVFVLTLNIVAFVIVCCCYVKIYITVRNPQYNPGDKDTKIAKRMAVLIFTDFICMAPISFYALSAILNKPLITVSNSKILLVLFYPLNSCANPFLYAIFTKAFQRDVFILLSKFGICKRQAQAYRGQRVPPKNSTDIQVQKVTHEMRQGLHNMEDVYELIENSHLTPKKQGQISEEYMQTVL
Procedure, shortened: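 Antagonist mode: compound-treated TSHR-expressing HEK293 cells were stimulated with 1.5 ng/mL TSH (final) in presence of Ro20-1724 for 30 min at RT. HTRF cAMP detection after 1 h; each compound tested at 15 concentrations, triplicate.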
% is set by controls: 0 for no effect and ±100 for the full control effect.

CCC(C)CCCC(C)(C)O (centres undefined)
inactive: Potency [1] | Potency [2] | Potency [3] | Potency [4] | Potency [5] | Potency [6] | outcome [7] | Potency [8] | Potency [9] | Potency [10] | Potency [11] | Potency [12] | outcome [13] | outcome [14] | outcome [15] | outcome [16]

O=C(C1CCCCC1)N1CC(=O)N2CCCc3ccccc3C2C1 (centres undefined)
inactive: Potency [1] | Potency [2] | Potency [4] | Potency [5] | Potency [17] | Potency [6] | Potency [18] | outcome [7] | Potency [8] | Potency [9] | Potency [11] | Potency [12] | outcome [13] | outcome [14] | outcome [16]

O=C(O)c1ccc2c(c1)nc(C(=O)NC1CCN(C3CC3)CC1)n2Cc1cc(-c2ccc(Cl)s2)on1
inactive: activity change [1] -5.1% [at 18.9 µM, hits give high values] | activity change, negative = inhibition [2] -2.6% [at 19 µM] | activity, negative = inhibition [3] 18.6% [at 19 µM] | activity change, negative = cytotoxicity [4] 2.61% [at 19 µM] | activity change, negative = cytotoxicity [6] -12.8% [at 19 µM] | activation [18] 1.43% [at 19 µM] | cAMP activity change [7] 1.96% [at 18.9 µM] | activity change, negative = cytotoxicity [8] 7.53% [at 19 µM] | activity change, negative = cytotoxicity [11] -14.4% [at 18.9 µM] | activity change, negative = cytotoxicity [12] -20.4% [at 19 µM] | viability change, negative = cytotoxic [13] 0.205% [at 15.8 µM] | activity change, negative = cytotoxicity [14] 20.2% [at 15.8 µM] | activity, negative = inhibition [16] 0.0336% [at 10.5 µM]

CC(=O)Nc1cccc(N)c1
inactive: Potency [1] | Potency [2] | Potency [3] | Potency [18] | outcome [7] | Potency [8] | Potency [9] | Potency [10] | Potency [11] | Potency [12] | outcome [13] | outcome [14] | outcome [15] | outcome [16]

CC(C)(C)c1ccc(CCC=O)cc1
inactive: Potency [1] | Potency [2] | Potency [3] | Potency [4] | Potency [6] | Potency [18] | outcome [7] | Potency [19] | Potency [8] | Potency [9] | Potency [10] | Potency [11] | Potency [12] | outcome [13] | outcome [14] | outcome [15] | outcome [16]

CC(C)CC(C)(C)C
active: Potency [5] 35.7 µM | Potency [6] 31.8 µM | Potency [12] 31.8 µM
inactive: Potency [1] | Potency [2] | Potency [4] | Potency [18] | outcome [7] | Potency [8] | Potency [11] | outcome [13] | outcome [14] | outcome [15] | outcome [16]

Cc1nc(C)c(C)nc1C
inactive: Potency [1] | Potency [2] | Potency [3] | Potency [4] | Potency [17] | Potency [18] | outcome [7] | Potency [19] | Potency [8] | Potency [9] | outcome [13] | outcome [14] | outcome [15] | outcome [16]
active: Potency [12] 30.6 µM

Reference: PubChem BioAssay (Tox21)
